Laboratory results from PubChem BioAssay (NCI).
The panel holds about 83,000 compounds, 20% with a hit somewhere; the sample as a whole holds those more often.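 How to read the values: 0–100, growth inhibition (40 = 60% inhibited); 0, no net growth; -100 to 0, cell death (-40 = 40% of starting cells died; -100 = all dead).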 Values without a mark were called inactive. Activity calls are given as the source filed them. Rule for the calls: active = growth percent below 10; inactive = the rest.

What was measured:
Test in all cases: NCI-60 one-dose screen, 48 h (100 = growth as untreated, 0 = no growth, -100 = all killed)
Details in all cases: 10 µM unless noted
[1] = system: BT-549 breast
[2] = system: SW-620 colon
[3] = system: MCF7 breast
[4] = system: HCT-116 colon
[5] = system: HCC-2998 colon
[6] = system: KM12 colon
[7] = system: MDA-MB-435 melanoma

Compound: N#CCCCCCn1c2ccccc2c2c3c(c4c5ccccc5n(CCCCCC#N)c4c21)C(=O)N(O)C3=O
- growth [1]: 75%
- growth [2]: 106%
- growth [3]: 72.2%
- growth [4]: 71.3%
- growth [5]: 80.8%
- growth [6]: 71.8%

Compound: CCN1CCN(c2nc(C)cc(N(CCCNc3ccnc4cc(Cl)ccc34)Cc3ccco3)n2)CC1
- growth [1]: 54.5%
- growth [2]: 39.3%
- growth [3]: 32.3%
- growth [4]: 42.5%
- growth [5]: 88%
- growth [6]: 67.9%

Compound: Cc1ccc2c(c1)c(-c1nc(-c3c[nH]c4ncccc34)cs1)cn2C
- growth [1]: 104%
- growth [7]: 96.5%
- growth [2]: 112%
- growth [3]: 17.4%
- growth [4]: 85.1%
- growth [5]: 80%
- growth [6]: 57.8%

Compound: O=C(NC1=CC(=O)c2ccccc2C1=O)c1ccccc1
- growth [7]: 2.96% (active)
- growth [2]: -56.2% (active)
- growth [3]: 14.3%
- growth [4]: -69% (active)
- growth [5]: 32.3%
- growth [6]: 11.2%

Compound: Cn1cc(-c2csc(-c3cn(C(=O)OC(C)(C)C)c4ccccc34)n2)c2cccnc21
- growth [1]: 60.3%
- growth [7]: 11.4%
- growth [2]: 36.1%
- growth [3]: 53.6%
- growth [4]: 56%
- growth [5]: 65.5%
- growth [6]: 38.5%

Compound: Oc1cccc2oc(=S)[nH]c12
- growth [7]: 115%
- growth [2]: 108%
- growth [3]: 101%
- growth [4]: 107%
- growth [5]: 100%
- growth [6]: 115%

Compound: COc1cc(NC(C)CN(CC(C)C)C(C)C)c2ncccc2c1 (stereo unspecified)
- growth [1]: 108%
- growth [7]: 114%
- growth [2]: 92.9%
- growth [3]: 43%
- growth [4]: 88.6%
- growth [5]: 103%
- growth [6]: 93.2%

Compound: COc1ccc(-c2cc(=O)oc3ccc(Cl)cc23)cc1F
- growth [1]: 18.9%
- growth [7]: -21.1% (active)
- growth [2]: 23.5%
- growth [3]: 17.4%
- growth [5]: 19.6%
- growth [6]: 11.2%

Compound: O=C(c1ccccc1)C(CN1CCOCC1)c1ccccc1 (stereo unspecified)
- growth [1]: 30.2%
- growth [2]: -45.2% (active)
- growth [3]: 1.11% (active)
- growth [4]: 3.3% (active)
- growth [5]: 54.4%
- growth [6]: 20.8%

Compound: [B-][N+](CC)(CC)c1ccccc1
- growth [1]: 99.3%
- growth [2]: 109%
- growth [3]: 95.9%
- growth [4]: 100%
- growth [5]: 105%
- growth [6]: 105%

Compound: COc1cc(-c2cc(-c3nc4ccc(F)cc4[nH]3)[nH]n2)cc(OC)c1OC
- growth [7]: 5.65% (active)
- growth [2]: 52.1%
- growth [3]: 9.15% (active)
- growth [4]: 31.2%
- growth [5]: 66.6%
- growth [6]: 12.9%

Compound: Cn1cc(-c2csc(-c3cn(CCCN4CCCCC4)c4ccc(F)cc34)n2)c2cccnc21
- growth [1]: 71.3%
- growth [7]: 71.3%
- growth [2]: 89.7%
- growth [3]: 78.6%
- growth [4]: 88.2%
- growth [5]: 102%
- growth [6]: 94%

Compound: NCCn1cc(-c2nc(-c3c[nH]c4ncccc34)cs2)c2cc(Br)ccc21
- growth [1]: 97.8%
- growth [7]: 84.8%
- growth [2]: 7.12% (active)
- growth [3]: 30.7%
- growth [4]: 66.6%
- growth [5]: 100%
- growth [6]: 65.2%

Compound: COc1ccc(/C(=C\c2ccc3c(c2)OCO3)C(=O)Nc2nc3ccccc3s2)cc1OC
- growth [1]: 88.7%
- growth [7]: 95.7%
- growth [2]: 102%
- growth [3]: 89.5%
- growth [4]: 73.6%
- growth [5]: 102%
- growth [6]: 85.4%

Compound: COC(=O)[C@]12CC[C@@H](C)[C@H](C)[C@@H]1C1=CC(=O)[C@@H]3[C@@]4(C)C[C@@H](O)[C@H](O)[C@@]5(C)COC(=C45)C[C@@]3(C)[C@]1(C)CC2
- growth [1]: 53.9%
- growth [7]: -11.3% (active)
- growth [2]: 33.3%
- growth [3]: 28.5%
- growth [4]: 53.2%
- growth [5]: 69.2%
- growth [6]: 34.6%

Compound: O=C(/C(=C(\C(=O)c1ccccc1)c1ccccc1)c1ccccc1)c1ccccc1
- growth [7]: 73.6%
- growth [2]: 38.5%
- growth [3]: 42.6%
- growth [4]: 14.1%
- growth [5]: 52%
- growth [6]: 17.1%

Compound: O=C(NO)c1ccc(Cn2c(=O)n(-c3ccccc3)c(=O)c3ccccc32)cc1
- growth [1]: 32.4%
- growth [2]: 0.142% (active)
- growth [3]: 33.2%
- growth [4]: -53.1% (active)
- growth [5]: 54.1%
- growth [6]: -7.84% (active)

Compound: COc1cccc(-c2nn(-c3ccccc3)cc2-c2ccnc(NCCNS(=O)(=O)c3ccc(C(F)(F)F)cc3)c2)c1
- growth [1]: -29.3% (active)
- growth [7]: 13.2%
- growth [2]: 28.4%
- growth [3]: 11.1%
- growth [4]: 14.7%
- growth [5]: 13.7%
- growth [6]: 14.7%

Compound: CN1CCN(CCOc2ccc(-c3cnc4c(-c5ccccc5F)cnn4c3)cc2)CC1
- growth [1]: 69.9%
- growth [7]: -29.2% (active)
- growth [2]: -73.8% (active)
- growth [3]: 19.2%
- growth [4]: 3.73% (active)
- growth [5]: 22.4%
- growth [6]: 9.44% (active)

Compound: Cn1cc(-c2nc(-c3c[nH]c4ncccc34)cs2)c2cc(F)ccc21
- growth [1]: 58%
- growth [7]: 0.641% (active)
- growth [2]: 31.8%
- growth [3]: 7.84% (active)
- growth [4]: 20.3%
- growth [5]: 20.5%
- growth [6]: -12.7% (active)

Compound: c1ccc(-c2nc(Nc3ccc(-c4nc5ccccc5[nH]4)cc3)nc(N3CCOCC3)n2)cc1
- growth [1]: 33.7%
- growth [7]: -81.1% (active)
- growth [2]: -82.9% (active)
- growth [3]: -76.2% (active)
- growth [4]: -81.5% (active)
- growth [5]: -80.7% (active)
- growth [6]: -76.6% (active)

Compound: Cc1ccc2c(c1)c1nc3cc(C)c(C)cc3nc1n2CCN(C)C
- growth [1]: 50.2%
- growth [7]: 16.1%
- growth [2]: 12.5%
- growth [3]: -6.81% (active)
- growth [4]: 8.95% (active)
- growth [5]: 32.9%
- growth [6]: 21.7%

Compound: NCCn1cc(-c2nc(-c3c[nH]c4ncccc34)cs2)c2cc(F)ccc21
- growth [1]: 95.7%
- growth [2]: 50.2%
- growth [3]: 57.2%
- growth [5]: 96.2%
- growth [6]: 65.6%

Compound: CC(C)(C)CC(C)(C)c1ccc(OCCOCC[N+](C)(C)CC(=O)[O-])cc1
- growth [2]: 101%
- growth [3]: 105%
- growth [4]: 107%
- growth [5]: 108%
- growth [6]: 112%

Compound: Cc1nn(-c2ccc(Br)cc2)c2nc3[nH]c(=O)[nH]c(=O)c3nc12
- growth [7]: 99.1%
- growth [3]: 93.4%
- growth [4]: 98.3%
- growth [5]: 114%
- growth [6]: 103%

Compound: c1csc(-c2nc(-c3cc4ccccc4c(N4CCOCC4)n3)cs2)c1
- growth [1]: 103%
- growth [7]: 38%
- growth [2]: 97.2%
- growth [3]: 80.5%
- growth [4]: 100%
- growth [5]: 103%
- growth [6]: 99.7%

Compound: C=C(C)[C@@H]1CC[C@]2(C(=O)N3CCN(C)CC3)CC[C@]3(C)[C@H](CC[C@@H]4[C@@]5(C)C/C(=C/c6ccc(C(F)(F)F)cc6)C(=O)C(C)(C)[C@@H]5CC[C@]43C)[C@@H]12
- growth [1]: 102%
- growth [7]: 97.2%
- growth [2]: 99.5%
- growth [3]: 87.5%
- growth [5]: 107%
- growth [6]: 97%

Compound: Cc1nnc2nc(N)[nH]n2c1=O
- growth [1]: 99.6%
- growth [2]: 107%
- growth [3]: 97.9%
- growth [4]: 101%
- growth [5]: 102%
- growth [6]: 96%

Compound: O=[N+]([O-])c1ccc(N/N=C(\C(=N/Nc2ccc([N+](=O)[O-])cc2[N+](=O)[O-])c2ccccc2)c2ccccc2)c([N+](=O)[O-])c1
- growth [7]: 77.8%
- growth [2]: 72.8%
- growth [3]: 96.3%
- growth [4]: 65%
- growth [5]: 89.6%
- growth [6]: 88.5%

Compound: O=C1c2cc3c(cc2-c2c1c1ccc(Cl)cc1c(=O)n2C[C@H](O)[C@@H](O)[C@H](O)CO)OCO3
- growth [1]: -1.82% (active)
- growth [7]: -39.2% (active)
- growth [2]: 2.65% (active)
- growth [3]: 1.66% (active)
- growth [4]: 11.1%
- growth [5]: 16.3%
- growth [6]: 7.14% (active)
